A short description of test [1]: anti-His antibody binders, primary screen, artefact control for SMM control protein annotation, biochemical, small-molecule microarray, 635 nm fluorescence (AID 1128).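 Note: score merges feature fluorescence with signal-to-noise for each printed compound spot.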 The following applies: anti-His Alexa647 antibody binding, higher = more signal.
Test [2] relates to Human papillomavirus type 1a E7 protein (residues 1-88). The test can be described thus: HPV1a E7 small-molecule binders, primary screen, biochemical, small-molecule microarray, residues 1-88, 635 nm (AID 1129). The following applies: small-molecule microarray binding, fluorescence 635 nm; higher = more signal.
Test [3] concerns the target Focal adhesion kinase 1 (Homo sapiens) (UniProt Q05397). Kind of test: small-molecule microarray binders of FAK, primary screen, biochemical, 635/667 nm fluorescence, BSA, DTT (AID 1130).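 Note: composite of spot emission at 667 nm and signal to noise over triplicate slides.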 The following applies: PTK2 binding, 635 nm fluorescence, higher = more signal.
In test [4] the test system is Fibrinogen (Alexa647-labelled). The test can be described thus: fibrinogen binders on compound microarrays, profiling panel, artefact control for SMM control-protein annotation, biochemical, small-molecule microarray, 635/667 nm fluorescence (AID 1131).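 Note: z-score merges 667 nm fluorescence with per-spot signal-to-noise over triplicate slides.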 The following applies: fibrinogen-A647 binding fluorescence, higher = more signal.
For test [5], the target named is Follistatin (Homo sapiens) (UniProt P19883). Kind of test: follistatin binders on small-molecule microarrays, primary screen, biochemical, small-molecule microarray, 635/667 nm fluorescence (AID 1132). The following applies: FST binding, 635 nm fluorescence, higher = more signal.
Sequence of Follistatin (Homo sapiens) (P19883 whole entry, looked up): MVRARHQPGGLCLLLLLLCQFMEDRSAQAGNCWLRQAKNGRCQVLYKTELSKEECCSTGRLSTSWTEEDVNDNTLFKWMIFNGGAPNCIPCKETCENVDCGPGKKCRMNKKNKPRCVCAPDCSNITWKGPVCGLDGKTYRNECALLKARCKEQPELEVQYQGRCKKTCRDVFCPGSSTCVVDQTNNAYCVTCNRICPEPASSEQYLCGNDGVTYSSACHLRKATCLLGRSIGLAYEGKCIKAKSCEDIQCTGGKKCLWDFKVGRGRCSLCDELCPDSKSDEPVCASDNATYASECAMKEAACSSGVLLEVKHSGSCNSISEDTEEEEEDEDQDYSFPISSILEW
Test [6] has as its target Fibroblast growth factor 2 (Homo sapiens) (UniProt P09038). The test can be described thus: FGF2 binders on small-molecule microarrays, primary screen, biochemical, small-molecule microarray, 635/667 nm fluorescence (AID 1133). The following applies: small-molecule microarray binding, FGF2, fluorescence 635/667; higher = more signal.
Test [7] in a line: mitochondrial membrane potential change in A549 cells, profiling panel, cell-based, JC-1 fluorescence, basal, 24 h, 100 nL (AID 1138).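 Note: A549 lung adenocarcinoma cells under basal conditions with no added stimulus; test concentration not given here.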 The following applies: higher = more signal.
Another test concerns Lefty1. Kind of test: Lefty1 binders on small-molecule microarrays, primary screen, biochemical, small-molecule microarray, 635/667 nm fluorescence (AID 1139). The following applies: small-molecule microarray binding, fluorescence 635/667; higher = more signal.
Test [8] concerns wheat germ agglutinin (Triticum aestivum), Alexa647-labelled. Kind of test: wheat germ agglutinin binders on compound microarrays, profiling panel, artefact control for SMM control-protein annotation, biochemical, small-molecule microarray, 635/667 nm fluorescence (AID 1140).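 Note: score merges 667 nm feature emission with signal to noise over triplicate slides.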 The following applies: WGA-A647 binding, 635 nm fluorescence, higher = more signal.
In test [9] the target is Luciferin 4-monooxygenase (Photinus pyralis) (UniProt P08659). Kind of test: firefly luciferase enzyme inhibitors, primary screen, biochemical, luminescence, purified enzyme, 2006 set (AID 1141).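 Note: cell-free assay with purified firefly luciferase at 100 ng per well in PBS; test concentration not given here.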 The following applies: SteadyGlo luminescence, 30 min, higher = more signal, called active from +8 up or from −8 down.
Sequence of Luciferin 4-monooxygenase (Photinus pyralis) (P08659 whole entry, looked up): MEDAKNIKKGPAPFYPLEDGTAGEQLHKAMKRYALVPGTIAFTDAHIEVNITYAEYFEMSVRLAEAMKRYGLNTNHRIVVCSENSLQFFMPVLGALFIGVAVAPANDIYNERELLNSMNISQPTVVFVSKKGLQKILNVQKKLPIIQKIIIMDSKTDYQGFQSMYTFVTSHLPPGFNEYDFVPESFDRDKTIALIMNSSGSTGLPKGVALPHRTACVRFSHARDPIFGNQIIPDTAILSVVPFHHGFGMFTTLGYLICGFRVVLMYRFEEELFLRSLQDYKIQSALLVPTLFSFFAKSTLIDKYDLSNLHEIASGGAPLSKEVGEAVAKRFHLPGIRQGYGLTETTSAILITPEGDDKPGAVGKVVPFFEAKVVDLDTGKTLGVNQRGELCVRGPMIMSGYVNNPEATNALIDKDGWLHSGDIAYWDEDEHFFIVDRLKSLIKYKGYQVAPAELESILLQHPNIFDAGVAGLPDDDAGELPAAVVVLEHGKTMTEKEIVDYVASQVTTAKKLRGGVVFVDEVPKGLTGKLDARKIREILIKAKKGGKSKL
The test system of test [10] is Wnt5a (protein binding on small-molecule microarray). The test can be described thus: Wnt5a binders on small-molecule microarray, primary screen, biophysical, 635/667 nm fluorescence (AID 1142).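 Note: fluorescence read at 667 nm with signal to noise per printed feature.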 The following applies: 635 nm fluorescence, higher = more signal.
Test [11] is described as follows: cell viability in Huh7 cells, primary screen, cytotoxicity control for HCV replication inhibitor project, CellTiter-Glo luminescence, basal, 48 h (AID 1143).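 Note: Huh7 hepatoma cells carrying a hepatitis C replication reporter with no stimulus; test concentration not given here.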 The following applies: Huh7 HCV replicon, higher = more signal, called active from +8 up or from −8 down. Background: In ATP-based viability assays light output follows the ATP content of the culture.
The nature of test [12]: P. aeruginosa biofilm formation inhibitors, primary screen, PAO1 strain, BacTiter-Glo luminescence, LB-PBS (AID 1144). The following applies: 12 h, higher = more signal.
Test [13] in a line: CREB reporter modulators without forskolin, primary screen, cell-based, PC12, CRE-LacZ reporter, unstimulated (AID 1145). The following applies: no forskolin, luminescence, 4.5 h, higher = more signal, called active from +8 up or from −8 down.
A short description of test [14]: CREB reporter modulators under forskolin, primary screen, cell-based, PC12, CRE-LacZ reporter, forskolin-stimulated (AID 1146).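 Note: PC12 cells with 6xCRE LacZ reporter stimulated by forskolin 10 µM; beta-galactosidase reporter signal reflecting CREB driven transcription.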 The following applies: luminescence, 4.5 h, higher = more signal, called active from +8 up or from −8 down.
In test [15] the target is Streptavidin (Streptomyces avidinii) (UniProt P22629). The test can be described thus: streptavidin binders on small-molecule microarray, primary screen, artefact control for SMM compound annotation, biophysical, 635/667 nm fluorescence (AID 1147).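 Note: signal reflects streptavidin binding to arrayed compounds as a control protein.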 The following applies: streptavidin binding, higher = more signal.
Sequence of Streptavidin (Streptomyces avidinii) (P22629 whole entry, looked up): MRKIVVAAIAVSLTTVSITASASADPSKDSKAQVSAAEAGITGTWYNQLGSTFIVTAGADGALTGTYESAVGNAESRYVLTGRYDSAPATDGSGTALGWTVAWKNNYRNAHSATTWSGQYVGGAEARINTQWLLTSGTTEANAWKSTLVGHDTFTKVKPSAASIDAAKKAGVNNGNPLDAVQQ
A short description of test [16]: small-molecule binders of probe aInhba, primary screen, biochemical, small-molecule microarray, 635/667 nm fluorescence (AID 1148).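 Note: score merges 667nm spot fluorescence with signal-to-noise for antibody binding to printed compounds.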 The following applies: higher = more signal.
Test [17] deals with Torsin-1A (Homo sapiens) (UniProt O14656). The test can be described thus: torsin A binders from cell lysate, primary screen, small-molecule microarray, wild-type, 635/667 nm (AID 1149). The following applies: COS7 hTOR1A-WT lysate, 635 nm fluorescence, higher = more signal.
Sequence of Torsin-1A (Homo sapiens) (O14656 whole entry, looked up): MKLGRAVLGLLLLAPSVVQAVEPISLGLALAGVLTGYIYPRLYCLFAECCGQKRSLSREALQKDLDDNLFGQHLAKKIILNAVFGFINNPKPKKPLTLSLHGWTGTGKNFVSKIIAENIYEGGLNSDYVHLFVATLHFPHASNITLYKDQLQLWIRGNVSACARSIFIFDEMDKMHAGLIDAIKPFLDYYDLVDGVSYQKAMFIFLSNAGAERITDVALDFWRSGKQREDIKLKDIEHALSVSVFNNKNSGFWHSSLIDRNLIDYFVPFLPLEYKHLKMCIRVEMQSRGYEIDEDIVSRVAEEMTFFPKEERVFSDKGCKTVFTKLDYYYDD
The target is the same in test [18]. Kind of test: small-molecule binders of mutant TOR1A in lysate, primary screen, cell lysate, small-molecule microarray, COS7 lysate, 635/667 nm fluorescence (AID 1150).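 Note: score pools 667 nm emission and signal to noise measuring lysate protein binding.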 The following applies: COS7 hTOR1A mutant lysate, 635 nm fluorescence, higher = more signal.
Test [19] has as its system Sonic hedgehog protein (Shh). The test can be described thus: small-molecule binders of Shh protein, primary screen, biochemical, small-molecule microarray, 635/667 nm fluorescence (AID 1151).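 Note: Shh protein binding to compounds spotted on small-molecule microarray slides; score combines spot fluorescence intensity with signal-to-noise across triplicate slides.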 The following applies: small-molecule microarray binding, 635 nm fluorescence; higher = more signal.

Experimental findings from PubChem BioAssay are described below.

Activity calls are given as the source filed them. Unless noted, the rule behind the calls is not given here.

Sequence of Focal adhesion kinase 1 (Homo sapiens) (Q05397 whole entry, looked up): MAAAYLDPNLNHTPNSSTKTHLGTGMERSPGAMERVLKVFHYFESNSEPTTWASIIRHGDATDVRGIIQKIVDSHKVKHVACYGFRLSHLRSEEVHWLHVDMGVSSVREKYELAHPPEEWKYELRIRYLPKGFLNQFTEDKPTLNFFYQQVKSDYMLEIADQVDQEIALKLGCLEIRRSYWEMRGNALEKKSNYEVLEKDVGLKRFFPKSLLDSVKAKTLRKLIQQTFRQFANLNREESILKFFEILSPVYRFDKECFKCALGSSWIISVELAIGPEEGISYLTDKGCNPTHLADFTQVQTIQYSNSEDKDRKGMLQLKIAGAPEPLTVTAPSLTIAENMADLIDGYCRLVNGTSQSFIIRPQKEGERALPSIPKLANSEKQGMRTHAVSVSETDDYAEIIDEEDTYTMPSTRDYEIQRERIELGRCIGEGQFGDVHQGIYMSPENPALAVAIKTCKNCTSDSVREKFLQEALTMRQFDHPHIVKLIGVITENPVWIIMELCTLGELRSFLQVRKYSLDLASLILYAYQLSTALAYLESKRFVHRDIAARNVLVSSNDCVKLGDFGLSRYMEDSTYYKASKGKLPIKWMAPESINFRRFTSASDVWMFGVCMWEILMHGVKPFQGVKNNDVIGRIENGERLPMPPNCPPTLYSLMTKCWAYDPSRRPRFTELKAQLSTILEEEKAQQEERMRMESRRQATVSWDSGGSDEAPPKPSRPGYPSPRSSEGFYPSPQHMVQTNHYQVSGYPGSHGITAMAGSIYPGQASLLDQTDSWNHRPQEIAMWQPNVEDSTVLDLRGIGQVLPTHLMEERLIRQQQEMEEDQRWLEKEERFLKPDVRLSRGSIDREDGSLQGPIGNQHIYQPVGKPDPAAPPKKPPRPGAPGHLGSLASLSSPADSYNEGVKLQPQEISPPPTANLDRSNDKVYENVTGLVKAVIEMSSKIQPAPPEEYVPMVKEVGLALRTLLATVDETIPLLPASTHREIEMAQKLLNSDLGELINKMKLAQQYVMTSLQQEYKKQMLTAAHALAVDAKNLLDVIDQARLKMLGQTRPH
Sequence of Fibroblast growth factor 2 (Homo sapiens) (P09038 whole entry, looked up): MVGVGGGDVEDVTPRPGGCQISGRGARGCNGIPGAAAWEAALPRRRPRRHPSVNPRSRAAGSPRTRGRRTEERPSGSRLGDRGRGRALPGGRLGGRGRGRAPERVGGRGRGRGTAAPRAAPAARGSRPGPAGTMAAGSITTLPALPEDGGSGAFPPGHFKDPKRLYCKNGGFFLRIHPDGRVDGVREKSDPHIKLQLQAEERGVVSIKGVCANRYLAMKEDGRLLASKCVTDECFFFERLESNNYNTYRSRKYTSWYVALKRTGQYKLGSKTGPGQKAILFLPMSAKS

For the compound `C=C(CCCC)C(=O)CC[C@H](OC(=O)c1cccnc1)c1ccc(CO)o1`, the composite z-score was 3.27 in [1]; 1.2 in test [2]; -0.188 in test [3]; 0.664 in [4]; 1.18 in [5]; 1.27 in test [6]. For the same compound, the composite z-score turned out to be 1.65 with Lefty1; 0.791 in test [8]; 0.239 in test [10]; 0.14 in test [15]; 0.212 in test [16]; 0.835 with Torsin-1A (Homo sapiens) [17]. In addition, the composite z-score with Torsin-1A (Homo sapiens) [18] was 0.576; in test [19], 1.6. In addition, the z-score in [7] is -0.555; in test [9] it was -1.33 (inactive); in [11], 0.0536 (inactive); in test [12], -0.159 (inactive); in test [13], -0.117 (inactive); in test [14], 0.484 (inactive).

`C=C(CC1([C@@H](NP(=O)(c2ccccc2)c2ccccc2)[C@H]2C[C@@H]2CCN(C(=O)OCC)S(=O)(=O)c2ccc(C)cc2)CC1)c1ccccc1`: the composite z-score was 1.74 in [1]; 1.22 in [2]; 1.15 in [3]; 0.781 in test [4]; 0.712 in test [5]; -0.804 in test [6]. The composite z-score is -0.162 in the test on Lefty1; 0.593 in test [8]; 0.302 in test [10]; 1.27 in test [15]; 0.199 in test [16]; -0.423 with Torsin-1A (Homo sapiens) [17]. For the same compound, the values for the composite z-score (in the test with Torsin-1A (Homo sapiens) [18]; in test [19]) were 0.0999 and -1.18, respectively. For the same compound, the z-score is 0.782 in test [7]; 2.49 (inactive) in test [9]; -3.37 (inactive) in [11]; 0.83 (inactive) in test [12]; -0.196 (inactive) in test [13]; 0.108 (inactive) in test [14].

In the case of `CC(C)CNC(=O)[C@@]1(C)c2ccccc2C(=O)N(Cc2cc(F)cc(C(F)(F)F)c2)[C@H]1c1ccc(CO)cc1`, the composite z-score stood at 0.83 in [1]; 0.85 in test [2]; 0.0301 in test [3]; 0.51 in test [4]; 1.16 in test [5]; 0.803 in test [6]. For the same compound, the composite z-score in the test on Lefty1 was 0.372; in test [8] it was 0.154; in [10] it was 0.03; in test [15], -0.26; in test [16], -0.0719; with Torsin-1A (Homo sapiens) [17], 0.194. Further, the composite z-score in the test with Torsin-1A (Homo sapiens) [18] was 0.127; in [19], 1.23. Besides, the z-score was 0.165 in test [7]; 0.189 (inactive) in [9]; 0.169 (inactive) in [11]; -0.428 (inactive) in test [12]; -0.321 (inactive) in test [13]; 0.13 (inactive) in test [14].

Take `CC(C)C[C@@H]1NC(=O)[C@@H]2C[C@H](C(=O)O)[C@H](c3ccc(O)cc3)N2C1=O`: the composite z-score in test [1] was found to be 2.41; in test [2], 1.13; in test [3] it was 0.6; in [4], 0.878; in [5] it was 1.37; in test [6] it was 1.49. For the same compound, the composite z-score in the test on Lefty1 was 1.04; in [8], 0.938; in test [10] it was 0.415; in test [15], 0.741; in test [16] it was -0.013; in the test with Torsin-1A (Homo sapiens) [17], 0.656. The values for the composite z-score (with Torsin-1A (Homo sapiens) [18]; in test [19]) were 1.05 and 1.74, respectively. In addition, the z-score in [7] was 0.892; in test [9] it was -2.98 (inactive); in test [11], -0.393 (inactive); in test [12], -0.934 (inactive); in test [13] it was -0.114 (inactive); in test [14], -0.837 (inactive).

For the compound `O=C1C2C=CC(C(O)c3ccc([N+](=O)[O-])cc3)N(Nc3ccccc3)C2C(=O)N1c1ccccc1` (stereo not given), the composite z-score in test [1] is 0.175; in [2], 0.976; in test [3] it was 1.38; in [4], 1.02; in [5], 0.544; in test [6], -0.239. The composite z-score is 0.27 in the test with Lefty1; 0.611 in [8]; 0.0051 in [10]; -0.146 in test [15]; -0.101 in [16]; -0.132 with Torsin-1A (Homo sapiens) [17]. Also, the results for the composite z-score (in the test with Torsin-1A (Homo sapiens) [18]; in test [19]) were 0.221 and -0.653, respectively. The z-score was -0.467 in test [7]; -0.284 (inactive) in test [9]; 0.0203 (inactive) in test [11]; -0.0023 (inactive) in test [12]; -0.333 (inactive) in test [13]; 0.495 (inactive) in [14].
